The results in this text go back to PubChem BioAssay (NCATS).

Molecules are shown by their SMILES. Inconclusive results are not listed. Calls of active or inactive are those of the source. Unless noted, calls follow the shape of the full dose curve.
Potency is read from the fitted curve at half-maximal effect.

System in one experiment: not listed separately
In words: qHTS for Inhibitors of Plasmodium falciparum (CP250) proliferation (AID 504320; active = well fitted inhibition curve with a large enough effect;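 as to activity change, negative = inhibition: plate controls were DMSO vehicle for no effect and 0.29 µM artemisinin control for full effect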). The conditions noted are these: P. falciparum CP250 in erythrocytes, SYBR Green DNA, 72 h; series mostly up to 6.7 µM; activity change, negative = inhibition: at the top concentration. The essentials:
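Erythrocytes infected with P. falciparum line (0.3% parasitemia, 2.5% hematocrit final) incubated with compounds 72 h at 37 °C, 5% CO2; SYBR Green lysis buffer added, fluorescence read next day. Normalized to 0.29 uM artemisinin and DMSO.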
In general terms: Quantitative high-throughput screening tests each substance at several concentrations.
For the compound `CC(Nc1oc(-c2ccccc2)nc1-c1cccc2ccccc12)c1ccccc1` (stereo not given), the Potency entry was “inactive”.
Turning to `C[C@@H]1CC[C@H]2C(=O)N(Cc3ccc(Cl)cc3)C[C@@H](O)CN2[C@@H]1c1ccc(Br)cc1`, the “activity change, negative = inhibition” value is -5.14% (inactive).
With `COC(=O)C1=C[C@H]([C@@H](C)[C@H](OC)c2ccccc2Br)[C@H]2c3ccccc3O[C@@H]12`, the “activity change, negative = inhibition” value was -6.94% (inactive).
Regarding `C[C@@H]1CC[C@H]2C(=O)O[C@@H](COc3ccc(C(C)(C)C)cc3)CN2[C@@H]1c1ccc(Br)cc1`, the Potency is 1510 nM (active).
With `CCN1C(N(C)CCc2c[nH]c3ccccc23)=NC(c2cccc(C(F)(F)F)c2)C(C(=O)OC)=C1C` (stereo not given), the “activity change, negative = inhibition” value is -23.1% (inactive).
The same measure, in the same setting: under `COC(=O)C1=C(C)N(Cc2ccccc2)C(=O)NC1CCc1ccccc1` (stereo not given) stands -1.95% (inactive); under `Cc1cc2c(c(=O)n1Cc1ccccc1)[C@H]1O[C@](c3ccsc3)(Cc3cc(C#N)ccc31)O2`, -0.657% (inactive); under `COc1ccc2c(c1)C[C@@H](C)O[C@]21C(=O)Nc2ccccc21`, -17.7% (inactive).
Still for that read-out and setting: under `CCN1C(=NCCc2c[nH]c3ccccc23)NC(c2cccc(F)c2)C(C(=O)OC)=C1C` (stereo not given) stands -17.6% (inactive).
Same read-out and setting: under `CCN(CC)CCCN1C(=O)C2=C(C1=O)C1N(C)c3ccccc3[C@@]13C[C@@H](CO)N(C(=O)CCC(=O)OC)C3=N2` (stereo not given in full) stands -2.24% (inactive); under `COc1cc2c(c(OC)c1OC)CC(c1ccccc1)=C(c1ccccc1)CC2NC(=O)C(F)(F)F` (stereo not given), -3.34% (inactive).
Regarding `CC(C)(C)OC(=O)C1=NOC2(C=CC(=O)C=C2)C1`, the “activity change, negative = inhibition” value was -7.61% (inactive).
In the case of `COC(=O)C1=C(C(=O)OC)[C@@H]2N(C)c3ccccc3[C@@]23C[C@@H](C(=O)OC)N(C(=O)NC2CCCC2)C3=N1`, the “activity change, negative = inhibition” value is 4.13% (inactive).
Same read-out and setting: under `CCOC(=O)C1(C(=O)OCC)CC2=C(C=CC3=C(C=C2)CC(C(=O)OCC)(C(=O)OCC)C3)C1` stands -3% (inactive); under `CC(=O)OC[C@H]1O[C@@H](ON=C(C)CCC(=O)OC[C@H]2O[C@H](C#Cc3ccccc3)C=C[C@H]2Oc2ccc(C)cc2)[C@H](OC(C)=O)[C@@H](OC(C)=O)[C@H]1OC(C)=O`, -21.6% (inactive); under `COC(=O)C1=C(C)N(Cc2ccccc2)C(=S)NC1c1cccc(C(F)(F)F)c1` (stereo not given), -3.43% (inactive).
With `C=CCN=C1NC(c2cccc(C(F)(F)F)c2)C(C(=O)OC)=C(C)N1CC` (stereo not given), the “activity change, negative = inhibition” value was -3.51% (inactive).
Still for that read-out and setting: under `CCN1C(=S)NC(c2cccs2)C(C(=O)OC)=C1C` (stereo not given) stands -0.953% (inactive); under `COc1ccc([C@]23Cc4ccccc4[C@H](O2)C2=C(CCCC2=O)O3)cc1`, 0.66% (inactive).
For `COC(=O)C1=C(C)N(Cc2ccccc2)C(=NCCc2c[nH]c3ccccc23)NC1c1cccc(F)c1` (stereo not given), the “activity change, negative = inhibition” value is -16.6% (inactive).

The target in another experiment is Atrial natriuretic peptide receptor 1 (Homo sapiens) (UniProt P16066). In words: Natriuretic polypeptide receptor (hNpr1) antagonism - Pilot CMLD screen (AID 1347052).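 Also: cGMP level read as GloSensor luciferase luminescence after agonist stimulation.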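 As to activity change, negative = inhibition: HEK293 cells with hNpr1 stimulated by hNppA peptide at 0.1 nM; % is scaled to controls: 0 for no effect and ±100 for the full control effect.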 The following applies: HEK293 hNpr1 GloSensor cGMP luminescence, ANP-stimulated; series mostly up to 9.22 µM; activity change, negative = inhibition: at the top concentration.
Chain of Atrial natriuretic peptide receptor 1 (Homo sapiens) (P16066 whole entry, looked up): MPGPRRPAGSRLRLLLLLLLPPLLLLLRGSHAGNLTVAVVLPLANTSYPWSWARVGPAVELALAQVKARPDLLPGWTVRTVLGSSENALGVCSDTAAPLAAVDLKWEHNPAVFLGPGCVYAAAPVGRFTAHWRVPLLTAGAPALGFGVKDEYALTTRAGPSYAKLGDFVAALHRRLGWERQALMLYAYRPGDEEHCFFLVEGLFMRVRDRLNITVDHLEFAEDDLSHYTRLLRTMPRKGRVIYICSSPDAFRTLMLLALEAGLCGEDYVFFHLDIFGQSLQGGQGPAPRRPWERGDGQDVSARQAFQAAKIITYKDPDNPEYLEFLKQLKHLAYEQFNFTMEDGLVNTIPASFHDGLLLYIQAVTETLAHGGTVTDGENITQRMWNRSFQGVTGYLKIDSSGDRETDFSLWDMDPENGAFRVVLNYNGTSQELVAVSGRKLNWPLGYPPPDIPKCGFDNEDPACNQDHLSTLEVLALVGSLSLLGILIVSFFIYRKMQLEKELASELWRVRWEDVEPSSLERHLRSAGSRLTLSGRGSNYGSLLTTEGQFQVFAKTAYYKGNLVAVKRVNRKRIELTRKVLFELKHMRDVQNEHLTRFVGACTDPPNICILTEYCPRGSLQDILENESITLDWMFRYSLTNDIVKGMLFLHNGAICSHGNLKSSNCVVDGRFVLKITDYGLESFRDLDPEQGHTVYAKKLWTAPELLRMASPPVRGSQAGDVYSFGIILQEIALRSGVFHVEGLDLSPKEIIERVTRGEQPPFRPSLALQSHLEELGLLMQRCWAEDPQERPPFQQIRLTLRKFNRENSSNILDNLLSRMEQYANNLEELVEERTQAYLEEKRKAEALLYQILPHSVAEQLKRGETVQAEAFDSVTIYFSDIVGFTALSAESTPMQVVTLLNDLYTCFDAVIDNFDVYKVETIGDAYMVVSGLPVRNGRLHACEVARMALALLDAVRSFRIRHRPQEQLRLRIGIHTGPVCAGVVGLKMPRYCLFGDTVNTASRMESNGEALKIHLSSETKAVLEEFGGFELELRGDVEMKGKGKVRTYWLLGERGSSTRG
`CC(Nc1oc(-c2ccccc2)nc1-c1cccc2ccccc12)c1ccccc1` (stereo not given): the Potency entry was “inactive”.
For the compound `CC1=CC[C@@H](COc2ccccc2)O[C@@]2(C1)C(=O)N(Cc1ccccc1C(F)(F)F)c1cccc(Br)c12`, the “activity change, negative = inhibition” value is 0.849% (inactive).
Same read-out and setting: under `COC(=O)c1ccc(CN2C(=O)[C@@]3(CC(C)=CC[C@@H](COc4ccccc4)O3)c3c(Br)cccc32)cc1` stands -0.672% (inactive); under `COC1=C(C(=O)c2ccccc2)C(=O)[C@@]2(CC=C(C)C)C[C@@H]([S+](=O)([O-])c3ccccc3)C(C)(C)[C@@]1(CC=C(C)C)C2=O`, 5.28% (inactive); under `C[C@@H]1CC[C@H]2C(=O)N(Cc3ccc(Cl)cc3)C[C@@H](O)CN2[C@@H]1c1ccc(Br)cc1`, -10.2% (inactive).
The same measure, in the same setting: under `FC(F)(F)c1cc(NC(=S)Nc2ccc3ccccc3c2)cc(C(F)(F)F)c1` stands -1.71% (inactive); under `COC(=O)C1=C(C)N(Cc2ccccc2)C(=NCC2CC2)NC1c1ccc(Br)cc1` (stereo not given), -3.03% (inactive).
Still for that read-out and setting: under `O=C1N(Cc2ccc(F)cc2)c2ccccc2[C@@]12O[C@H](COc1ccccc1)CC1CCCC12` (stereo not given in full) stands 7.13% (inactive); under `CC(C)(C)Nc1oc(-c2ccccc2)nc1C=Cc1ccccc1`, -8.01% (inactive); under `COC(=O)C1=C(C(=O)OC)[C@@H]2N(Cc3ccccc3)c3ccccc3[C@@]23CCC(=O)N(CC2CC2)C3=N1`, 0.585% (inactive).
In the case of `C[C@H]1C[C@@H](C)O[C@@]2(C1)C(=O)N(Cc1ccc(F)cc1)c1ccccc12`, the “activity change, negative = inhibition” value is -2.36% (inactive).
Same read-out and setting: under `COC(=O)C1=C[C@H]([C@@H](C)[C@H](OC)c2ccccc2Br)[C@H]2c3ccccc3O[C@@H]12` stands 1.13% (inactive).
Regarding `COC(=O)CC1c2ccccc2C=C(C=Cc2ccc3c(c2)OCO3)N1C(=O)OC` (stereo not given), the “activity change, negative = inhibition” value was -10.2% (inactive).
Take `C[C@@H]1CC[C@H]2C(=O)O[C@@H](COc3ccc(C(C)(C)C)cc3)CN2[C@@H]1c1ccc(Br)cc1`: the “activity change, negative = inhibition” value is 7.94% (inactive).
Same read-out and setting: under `CCN1C(N(C)CCc2c[nH]c3ccccc23)=NC(c2cccc(C(F)(F)F)c2)C(C(=O)OC)=C1C` (stereo not given) stands -0.0158% (inactive).
As for `COc1cc2c(c(OC)c1OC)C(c1ccccc1)(c1ccccc1)CC2NC(=O)C(F)(F)F` (stereo not given), the “activity change, negative = inhibition” value was -2.68% (inactive).
For the compound `COC(=O)C1=C(C)N(Cc2ccccc2)C(=O)NC1CCc1ccccc1` (stereo not given), the “activity change, negative = inhibition” value was -6.22% (inactive).
Same read-out and setting: under `Cc1cc2c(c(=O)n1Cc1ccccc1)[C@H]1O[C@](c3ccsc3)(Cc3cc(C#N)ccc31)O2` stands -0.0805% (inactive).
Same read-out and setting: under `COc1ccc2c(c1)C[C@@H](C)O[C@]21C(=O)Nc2ccccc21` stands -5.46% (inactive); under `CCN1C(=NCCc2c[nH]c3ccccc23)NC(c2cccc(F)c2)C(C(=O)OC)=C1C` (stereo not given), -2.59% (inactive); under `CCN(CC)CCCN1C(=O)C2=C(C1=O)C1N(C)c3ccccc3[C@@]13C[C@@H](CO)N(C(=O)CCC(=O)OC)C3=N2` (stereo not given in full), 13.4% (inactive).
On the same count and under the same terms, under `C#CCN1C(=O)[C@]2(O[C@H](COc3ccccc3)CC3=CCCC32)c2c(Br)cccc21` (stereo not given in full) stands 1.23% (inactive); under `COC(=O)C1=C(C)N(Cc2ccccc2)C(=NCc2ccc(OC)cc2)NC1c1cccc(F)c1` (stereo not given), -1.44% (inactive); under `C[C@H]1CC[C@H]2C(=O)O[C@H](COc3ccc(C(C)(C)C)cc3)CN2[C@H]1c1ccc(Br)cc1`, -19.2% (inactive).
As for `COc1cc2c(c(OC)c1OC)CC(c1ccccc1)=C(c1ccccc1)CC2NC(=O)C(F)(F)F` (stereo not given), the “activity change, negative = inhibition” value is -0.198% (inactive).
Consider `CC(C)(C)OC(=O)C1=NOC2(C=CC(=O)C=C2)C1`, for which the Potency is 376 nM (active).
For the compound `COC(=O)C1=C(C(=O)OC)[C@@H]2N(C)c3ccccc3[C@@]23C[C@@H](C(=O)OC)N(C(=O)NC2CCCC2)C3=N1`, the “activity change, negative = inhibition” value was -0.147% (inactive).
On the same count and under the same terms, under `CCOC(=O)C1(C(=O)OCC)CC2=C(C=CC3=C(C=C2)CC(C(=O)OCC)(C(=O)OCC)C3)C1` stands 1.15% (inactive); under `CC(=O)OC[C@H]1O[C@@H](ON=C(C)CCC(=O)OC[C@H]2O[C@H](C#Cc3ccccc3)C=C[C@H]2Oc2ccc(C)cc2)[C@H](OC(C)=O)[C@@H](OC(C)=O)[C@H]1OC(C)=O`, -0.0156% (inactive).
With `COC(=O)C1=C(C(=O)OC)[C@@H]2N(C)c3ccccc3[C@@]23C[C@@H](CO)N(C(=O)NC2CCCC2)C3=N1`, the “activity change, negative = inhibition” value was 5.23% (inactive).
For `COC(=O)C1=C(C)N(Cc2ccccc2)C(=S)NC1c1cccc(C(F)(F)F)c1` (stereo not given), the “activity change, negative = inhibition” value was -3.43% (inactive).
For the compound `C=CCN=C1NC(c2cccc(C(F)(F)F)c2)C(C(=O)OC)=C(C)N1CC` (stereo not given), the “activity change, negative = inhibition” value is -1.17% (inactive).
On to `COC(=O)C1=C(C)N(CC2CC2)C(N(C)Cc2ccc(OC)cc2)=NC1c1ccccc1` (stereo not given), for which the “activity change, negative = inhibition” value is -2.48% (inactive).
The same measure, in the same setting: under `C=CCN=C1N[C@H](c2ccc(Br)cc2)C(C(=O)OC)=C(C)N1Cc1ccccc1` stands -19.7% (inactive); under `CCN1C(=S)NC(c2cccs2)C(C(=O)OC)=C1C` (stereo not given), 5.61% (inactive).
With `COc1ccc([C@]23Cc4ccccc4[C@H](O2)C2=C(CCCC2=O)O3)cc1`, the “activity change, negative = inhibition” value was 0.102% (inactive).
Take `CC(C)=CCCC(C)=CCN1C(=O)[C@]2(O[C@H](COc3ccccc3)CC3=CCCC32)c2c(Br)cccc21` (stereo not given in full): the “activity change, negative = inhibition” value is 11.9% (inactive).
For the compound `CCN1C(=NCc2cccc(C(F)(F)F)c2)NC(c2ccccc2)C(C(=O)OC)=C1C` (stereo not given), the “activity change, negative = inhibition” value is -0.546% (inactive).
The same measure, in the same setting: under `CC(C)=CCN1C(=O)[C@]2(O[C@H](COc3ccccc3)CC3=C2CCC3)c2ccccc21` stands 5.89% (inactive); under `COC(=O)C1=C(C)N(Cc2ccccc2)C(=NCCc2c[nH]c3ccccc23)NC1c1cccc(F)c1` (stereo not given), -0.149% (inactive).
